Only some compounds are listed: those with a hit (about 14% of all), similar ones and a draw of the others.
Shiga toxin inh: Shiga toxin inhibition; Vero cells, Shiga toxin protein synthesis inhibition reporter; inhibition, % at 38.7 µM; 290,000 compounds, 9.2% hits; AID 2315; in the data active = inhibition mostly above about 28%, no sharp cut-off; inactive = mostly below about 43%; note: 0% is about no effect
CHX counter: counter-screen for Shiga toxin inhibitors: cycloheximide protein synthesis inhibition; cell reporter, cycloheximide protein synthesis inhibition counterscreen; max response, %; 300,000 compounds, 12% hits; AID 2314; in the data active = max response mostly above about 13%, no sharp cut-off; inactive = mostly below about 14%; note: read at 38.3 µM for the half of the compounds with a filed dose; 0% is about no effect
NS1 inh: blocks influenza NS1 protein function. Potency, µM (top dose mostly 46.1 µM), for inactives: at the top dose activity, positive = more growth. 270,000 compounds, 0.4% hits; calls by dose curve; note: potency is the fitted concentration of half-maximal effect; actives are rising curves; nearly all actives have a fitted effect of over 50% in size
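OD600 was taken as the measure of yeast growth restored by compound in an NS1-expressing S. cerevisiae strain. Cells had been washed out of glucose medium and diluted 1:100 into galactose -URA medium, pH 6.0.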
LmPK inhibitor: LmPK (Leishmania mexicana) enzyme inhibition | Q27686 | purified LmPK, Kinase-Glo ATP luminescence, 1 h | 290,000 compounds, 0.37% hits | Potency, µM (highest dose often 57.5 µM), without a hit: top-dose activity change, negative = inhibition, actives largely listed as inhibitors; note: potency is the fitted concentration of half-maximal effect; % is set by controls: 0 for no effect and ±100 for the full control effect
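Purified LmPK (0.1 nM) converted ADP (0.1 mM) to ATP with PEP (0.5 mM) in imidazole buffer pH 7.2 with KCl and MgCl2, 1 h at room temperature. ATP was read by Kinase-Glo luminescence; data normalized to uninhibited and no-enzyme controls.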
Giardia FBPA inh: inhibitors of Giardia lamblia fructose-1,6-bisphosphate aldolase; Potency, µM (titrated, usually from 59.6 µM), for inactives: top-dose activity, negative = inhibition, actives largely listed as inhibitors; 290,000 compounds, 0.71% hits; purified Giardia FBPA; A8B2U2; note: potency is the fitted concentration of half-maximal effect; % is set by controls: 0 for no effect and ±100 for the full control effect; nearly all actives have a fitted effect of over 55% in size
Target sequence (A8B2U2 whole entry, looked up): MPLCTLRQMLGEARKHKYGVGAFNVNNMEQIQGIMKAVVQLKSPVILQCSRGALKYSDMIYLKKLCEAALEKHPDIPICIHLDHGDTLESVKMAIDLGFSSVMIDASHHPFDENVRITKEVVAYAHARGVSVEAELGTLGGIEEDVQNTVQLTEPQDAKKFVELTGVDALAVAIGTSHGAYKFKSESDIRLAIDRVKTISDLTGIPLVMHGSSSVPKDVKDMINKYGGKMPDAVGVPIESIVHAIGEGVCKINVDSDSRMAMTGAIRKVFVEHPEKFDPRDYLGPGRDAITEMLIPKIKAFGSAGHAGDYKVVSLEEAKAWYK
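Giardia FBPA (40 nM reagent) was preincubated 10 min at RT with compound (up to 57.5 uM final), then substrate plus GAPDH/TPI/NAD/arsenate coupling system with diaphorase/resazurin was added; resorufin fluorescence (525/598 nm) was read after 20 min.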
The depositor's hits bear a star; i = inactive; ? = inconclusive; . = no result given; [ ] = another dose, or the depositor's remark. Unless noted, calls come from the whole dose curve; as a rule, active = well fitted curve in the direction sought with a large enough effect; inconclusive = small, poorly fitted or top-dose-only effect, or another doubt; inactive = no such curve, though single readings can be large; an effect the other way counts as inactive or inconclusive.

SMILES | Shiga toxin inh | CHX counter | NS1 inh | LmPK inhibitor | Giardia FBPA inh
O=C(CSc1nc2ccccc2o1)NCC(=O)c1ccccc1 | 11.4 | 14.7 | -4.9% | -0.1% | -4.0%
CCOc1nc(NCCO)nc(Nc2ccc([N+](=O)[O-])cc2)n1 | -18.9 | -2.4 | -2.6% | 0.5% | 1.1%
O=C(N/N=C/c1c[nH]c2ccccc12)c1ccccc1Cl | 55.5 | 25.9* | 3.6% | 5.3% | 6.2%
COc1ccccc1Cc1nnc(NC(=O)C2CCN(C(=O)c3ccco3)CC2)s1 | 9.9 | 5.6 | -12.1% | 0.9% | 5.3%
O=c1c2cc(NC(=S)N3CCCC3)ccc2nc2n1CCCCC2 | -10.2 | -2.0 | 5.0% | -3.9% | -0.3%
O=C(N/N=C/c1cccc(OC2CSC2)c1)c1ccccc1O | 85.4 | 26.3* | -15.3% | 0.9% | -0.7%
O=C(Nc1ccc2ccccc2c1)c1ccccc1O | 36.1* | 23.5* | -40.4% | -8.4% | 0.9%
CC1(C)CCC[C@@]2(C)C1CC[C@@](C)(O)[C@@H]2CC[C@@](C)(O)C1CO1 (stereo partly specified) | . | . | . | . | -15.8%
COC(=O)N1CCN(c2ccc(C)c(C)c2)CC1 | 64.5 | 22.9* | . | -12.9% | 10.6%
N#CC1CC(c2ccccc2)Nc2cc(Cl)ccc2N1 (stereo unspecified) | 69.0* | 37.0* | -97.0% | 0.5% | 17.2%
COc1cc(C(=O)OCC(=O)NCc2ccc(F)cc2)ccc1OCC(C)C | -6.2 | 7.9 | 0.0% | 1.8% | 1.4%
COc1ccc(C2CC(c3ccccc3)=NN2C(=S)Nc2ccccc2)cc1 (stereo unspecified) | -9.4 | 10.5 | . | 1.6% | -6.0%
Cc1oc(C(C)(C)C)cc1C(=O)Nc1cccc(/C=C/C(=O)O)c1 | 54.1 | 3.1 | -0.9% | 4.5% | 12.7%
Cc1ccc(NC(=O)NCCCc2ccccc2)cc1 | 83.1* | 35.3* | -70.6% | 1.2% | 0.3%
COC(=O)N1CCN(c2ccc(Cl)c(Cl)c2)CC1 | -7.8 | 6.2 | -40.3% | 1.7% | -4.2%
O=C(N/N=C/c1c[nH]c2ccccc12)c1cc(Cl)ccc1O | 43.9* | 45.3* | -54.3% | -0.1% | 8.5%
c1cncc(-c2nc(-c3ccc4c(c3)OCCO4)cs2)c1 | 128.3* | 63.0* | -68.2% | -15.8% | 3.5%
COCCNc1nc(C)nc2c1nc(-c1ccccc1)n2CC1CCN(C)CC1 | . | . | . | . | 3.1%
C[C@@H](C(=O)NCc1ccc(C(F)(F)F)nc1)[C@H]1C[C@]1(C)[C@H](NC(=O)OCc1ccccc1)c1ccccc1 | . | . | . | . | -6.0%
Cc1ccc(NCCC(=O)c2cccs2)cc1 | 80.4* | 45.8* | . | -2.9% | 1.8%
COc1ccc(-c2cc(CS(=O)(=O)c3ccccc3)on2)cc1 | 67.7* | 41.1* | -7.2% | -0.4% | -5.9%
COc1ccc(OC)c(/C=N/NC(=O)C(=O)N2CCCCCC2)c1 | -31.9 | -2.4 | 2.2% | -12.2% | .
Cc1nc(NC(=S)Nc2ccccc2)sc1C | 127.2* | 42.8* | . | -1.5% | -6.1%
C/C(=N\NC(=O)COc1ccc(C(C)(C)C)cc1)c1ccc(N2CCOCC2)cc1 | -30.4 | 24.0* | 3.9% | 4.6% | -4.3%
C[n+]1ccc(/C=C/c2ccccc2O)c2ccccc21 | -5.8 | -1.9 | . | -3.8% | -17.3%
SMILES | Shiga toxin inh | CHX counter | NS1 inh | LmPK inhibitor | Giardia FBPA inh
CCc1ccc(-c2nc(CS(=O)CC(=O)NCc3ccco3)c(C)o2)cc1 (stereo unspecified) | -3.7 | -4.6 | 29.2% | 11.1% | -0.7%
Cc1cc(NC(=O)c2ccc3[nH]c(C)c(C)c3c2)ccn1 | 51.7* | 33.9 | 4.7% | 4.6% | -0.5%
COc1ccc(CCNC(=O)CSc2nnc(CNC(=O)c3c(F)cccc3Cl)o2)cc1OC | -3.3 | -3.5 | 8.3% | -9.8% | .
Oc1c(Cl)c(Cl)c(Cl)c(Cl)c1Cl | . | . | . | . | 6.1%
O=C(Nc1ccc(Cl)cc1)c1cncs1 | 8.1 | -2.1 | -2.4% | 0.3% | 9.0%
CC(=O)Oc1ccc(-c2csc(Nc3ccc(Cl)cn3)n2)cc1 | 39.3* | 41.7* | -77.7% | -2.1% | -1.3%
CC1(C)CC(=O)C/C(=N\NC(=S)NCc2ccccc2)C1 | 35.8 | 8.6 | . | 0.7% | 4.8%
COc1cc(C=O)ccc1OCCOCCOc1ccccc1Cl | 14.9 | 7.4 | -52.3% | 3.0% | -1.4%
COC(=O)NC(c1ccco1)C(C(C)=O)C(=O)OC (stereo unspecified) | . | . | . | . | -8.8%[12.9 µM]
CCOc1ccc(CC(=O)Nc2nccs2)cc1 | 12.3 | 19.9* | . | 3.4% | 0.2%
CC(=O)Nc1ccc(SCC(c2ccccc2)N2CCN(C)CCC2=O)cc1 (stereo unspecified) | 116.0* | 67.9* | . | . | 5.9%
Cc1cc(C)n(C(=O)c2c([N+](=O)[O-])cnn2C)n1 | -7.2 | -1.7 | 1.8% | 4.8% | 4.8%
O=C(O)CC1COc2ccccc2N1C(=O)c1ccccc1Cl (stereo unspecified) | 3.1 | -1.4 | -5.8% | 9.2% | 6.1%
Cc1sc2ncnc(N/N=C/c3ccccc3O)c2c1C | 33.5* | 35.9* | -47.5% | 0.9% | ?
CCOC(=O)c1csc(NC(=O)CN2CCCCC2)n1 | -6.5 | -6.2 | 5.8% | -3.3% | -20.4%
Cc1cc(C(=O)N/N=C/c2cccc3ccccc23)c(C)o1 | 41.5 | 29.5* | -11.5% | -3.9% | -2.9%
O=C(c1cc(-c2ccccc2)nc2ccccc12)N1CCOCC1 | -11.1 | -5.8 | -23.0% | 8.7% | -9.2%
COc1cccc(CN2CC(C(=O)NCCCc3ccc(C)cc3)CCC2=O)c1 (stereo unspecified) | 48.4 | 19.5* | -1.6% | 0.4% | 10.2%
CC(=O)c1ccc(N2CCN(c3ccccc3O)CC2)c([N+](=O)[O-])c1 | 2.4 | 6.0* | -11.4% | 0.3% | -4.7%
CC1CCN(C(=O)COc2ncnc3ccccc23)CC1 | 37.3* | 23.0 | . | 5.1% | 6.1%
O=C(Nc1nnc(C2CC2)s1)C1Cc2ccccc2CN1S(=O)(=O)c1ccccc1F (stereo unspecified) | 76.3 | 41.3* | 18.6% | 6.1% | .
Cc1ccc([N+](=O)[O-])cc1NC(=O)CCCOc1ccccc1 | -6.9 | -0.3 | 2.9% | -1.7% | 2.2%
COc1cccc(NC(=O)Nc2ccncc2)c1 | 23.3 | 16.8* | 5.0% | -13.1% | -1.8%
N/C(=N\OC(=O)c1ccc([N+](=O)[O-])cc1)c1ccc(Br)cc1 | . | 1.2 | 5.2% | -0.8% | 14.0%
C[C@@H]1C=CCC(=O)OC[C@H](C)C(=O)OC[C@H]2O[C@H]1C=C[C@@H]2O | . | . | . | . | 2.4%[12.9 µM]
COc1ccc(N2C(=O)[C@H]3CCC=C[C@H]3[C@@H]2c2ccccc2Br)cc1 | i | 0.7 | . | . | 0.6%
Cc1cc(C)nc(N/N=C/c2sccc2C)n1 | 77.3* | 25.9* | -5.1% | ? | -17.4%
Cc1cccc(NC(=O)CN2CCSc3ccccc32)c1 | 48.7* | 33.7* | . | 3.8% | -7.8%
C(=C\c1ccc2ccccc2n1)/c1ccccc1 | 15.6 | 12.9 | -43.0% | 12.6µM* | ?
O=[N+]([O-])c1cccc(/C=N\NC2=CS(=O)(=O)C=C2)c1 | . | . | -2.8% | . | .
